High-throughput results: PubChem, National Center for Advancing Translational Sciences (NCATS)
Rows were chosen to be rich in hits. Some 1.3% of all compounds tested hit in one or more screens of this group.
WRN inhibitor: qHTS for Inhibitors of WRN Helicase; Bifunctional 3'-5' exonuclease/ATP-dependent helicase WRN (Homo sapiens), Q14191; WRN helicase unwinding, fluorescent forked duplex, kinetic; Potency, µM (highest dose often 114 µM), without a hit: top-dose activity change, negative = inhibition, hits mostly inhibitors; 360,000 tested, 0.46% active; AID 651768, 2012; further: potency means the concentration at half of the fitted maximal effect; on the % scale 0 is the no-effect control and ±100 the full control effect; nearly all actives have a fitted effect of over 55% in size
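Kinetic fluorescence helicase assay: unwinding of a quenched forked DNA duplex (100 nM final) with 2 mM ATP final raises red fluorescence (525/598 nm). Compounds sat 15 min at room temperature with 20 nM WRN beforehand.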
GRP78 ERSR act: qHTS for Inducers of the Endoplasmic Reticulum Stress Response (ERSR) in Human Glioma: qHTS. U87-MG GRP78 promoter luciferase reporter, 16 h. Potency, µM, for inactives: top-dose activation, usual class: activators. 420,000 tested, 0.02% active; further: potency means the concentration at half of the fitted maximal effect; series mostly up to about 76 µM; % of control where 0% means no effect; nearly all actives have a fitted effect of over 35% in size
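Stably transfected U87-MG human glioma cells carrying a GRP78-based luminescent sensor were seeded at 1000 cells/well, pin-dosed with compounds and incubated 16 h. Luciferase reagent was then added, and end-point luminescence was read after 10 min at room temperature.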
Tb PGK inh: qHTS Assay to Find Inhibitors of Phosphoglycerate Kinase | Phosphoglycerate kinase, glycosomal (Trypanosoma brucei brucei), P07378 | PGK/GAPDH coupled, Kinase-Glo luminescence, 60 min | Potency, µM (doses to about 57.5 µM), without a hit: at the top dose activity change, negative = inhibition, usual class: inhibitors | 380,000 tested, 0.043% active; further: potency means the concentration at half of the fitted maximal effect; on the % scale 0 is the no-effect control and ±100 the full control effect; nearly all actives have a fitted effect of over 60% in size
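Recombinant glycosomal PGK reaction used 1,3-bisphosphoglycerate generated in-well by GAPDH (100nM final) in 100mM TEA pH 7.6, 5mM MgCl2, 0.01% Tween-20. After 60 minutes at room temperature, ATP was read by Kinase-Glo Plus luminescence end-point.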
FEN1 inh: qHTS Assay for the Inhibitors of Human Flap endonuclease 1 (FEN1). P39748. Recombinant FEN1 flap cleavage, fluorescence, 15 min. 390,000 tested, 0.35% active. AID 588795, 2011. Potency, µM (doses to about 114 µM), for inactives: at the highest dose activity change, negative = inhibition, hits mostly inhibitors; further: potency means the concentration at half of the fitted maximal effect; on the % scale 0 is the no-effect control and ±100 the full control effect; nearly all actives have a fitted effect of over 65% in size
Target sequence (P39748 whole entry, looked up): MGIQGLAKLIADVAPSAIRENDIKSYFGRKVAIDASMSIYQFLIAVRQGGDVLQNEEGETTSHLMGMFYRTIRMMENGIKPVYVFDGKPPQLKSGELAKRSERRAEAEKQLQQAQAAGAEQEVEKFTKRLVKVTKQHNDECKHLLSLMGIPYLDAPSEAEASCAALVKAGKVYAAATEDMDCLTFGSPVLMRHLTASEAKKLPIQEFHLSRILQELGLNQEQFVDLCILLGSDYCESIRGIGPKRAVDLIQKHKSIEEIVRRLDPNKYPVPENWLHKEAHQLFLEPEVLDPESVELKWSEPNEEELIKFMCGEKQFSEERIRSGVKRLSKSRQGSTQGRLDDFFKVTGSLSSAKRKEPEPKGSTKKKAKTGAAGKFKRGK
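Concentration–response screening of FEN1 (10 nM): 15 min compound preincubation at room temperature, reaction started with 50 nM substrate and read at 0 and 15 min. Corrected, normalized data were fitted by a four-parameter Hill equation.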
PI5P4Ka inh: qHTS for Inhibitors of phosphatidylinositol 5-phosphate 4-kinase (PI5P4K); Phosphatidylinositol 5-phosphate 4-kinase type-2 alpha (Homo sapiens), P48426; PI5P4Kalpha enzyme, ADP-Glo luminescence, 60 min; hits give low values; max response, %; 330,000 tested, 1.2% active; active means max response of -50% or lower; inconclusive means between -30% and -50%; inactive means -30% or higher; further: value at the top dose of about 77 µM; on the % scale 0 is the no-effect control and ±100 the full control effect
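Controls without substrate or without enzyme flank wells where PI5P4Kalpha converts substrate using 5 microM ATP (final). Incubation lasts 60 minutes at room temperature; ADP formed is read by ADP-Glo luminescence.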
Pin1 inh: qHTS Assay to Find Inhibitors of Pin1 | Peptidyl-prolyl cis-trans isomerase NIMA-interacting 1 (Homo sapiens), Q13526 | Pin1 FP peptide displacement, HiFluor488, 10 min | 390,000 tested, 0.009% active | AID 504891, 2011 | Potency, µM (doses to about 115 µM), without a hit: at the highest dose activity, negative = inhibition, usual class: inhibitors; active means well fitted inhibition curve with a large enough effect in the polarisation, with a control signal flat, not every such curve was filed as active; inconclusive means small, poorly fitted or top-dose-only effect, or effect the other way, or a change in a side signal; inactive means no such curve, though single readings can be large or run the other way; the % refers to the polarisation; further: potency means the concentration at half of the fitted maximal effect; on the % scale 0 is the no-effect control and ±100 the full control effect
Target sequence (Q13526 whole entry, looked up): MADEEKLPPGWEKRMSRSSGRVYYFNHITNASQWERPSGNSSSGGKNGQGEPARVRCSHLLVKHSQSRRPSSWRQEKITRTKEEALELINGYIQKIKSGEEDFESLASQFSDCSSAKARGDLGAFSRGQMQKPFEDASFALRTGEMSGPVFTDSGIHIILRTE
Active calls of the source: *; i = inactive; ? = inconclusive; . = no result given; [ ] = remark or other dose. Unless noted, the call rests on the fitted dose curve; in most records, active means well fitted curve in the direction sought with a large enough effect; inconclusive means small, poorly fitted or top-dose-only effect, or another doubt; inactive means no such curve, though single readings can be large; an effect the other way counts as inactive or inconclusive.

SMILES | WRN inhibitor | GRP78 ERSR act | Tb PGK inh | FEN1 inh | PI5P4Ka inh | Pin1 inh
CC1=C(C(=O)Nc2ccccc2)C(c2ccccn2)n2ncnc2N1 (stereo not given) | -3% | -8% | -10% | 0% | -4 | 2%
COc1cc(C(c2sc3nc(C)nn3c2O)N2CCC3(CC2)OCCO3)cc(OC)c1OC (stereo not given) | -10% | -2% | -4% | 8% | -50* | -1%
O=c1cc(S(=O)(=O)Cc2ccccc2)[nH]c(=O)[nH]1 | -4% | 1% | i | 2% | -66* | -2%
Cc1ccc(Nc2nnc(SCC(O)=C(C#N)c3nc4ccccc4[nH]3)s2)c(C)c1 | -8%[11.6 µM] | -1% | -9% | -24% | ? | ?
C=CCN(C(=O)CCc1ccccc1OC)c1nc(-c2ccc(S(C)(=O)=O)cc2)cs1 | 4% | 6% | -12% | 10% | -4 | 37%
Cc1c(C(=O)N2CCCC2)sc2ncnc(NCCN(C)C)c12 | . | -9% | . | . | . | .
O=C(N/N=C/c1ccc(O)c(O)c1)c1ccc(-n2cnnn2)cc1 | 2%[11.6 µM] | 0% | -16% | -24% | -23 | 12%
Cc1nnc(NC(=O)C2CCN(S(=O)(=O)c3cc([N+](=O)[O-])ccc3Cl)CC2)o1 | 7% | -3% | 5% | 18% | -20 | 2%
CC(C)N=c1scc(-c2ccco2)n1/N=C/c1ccc(O)c(O)c1 | -14% | ? | -9% | -32% | -3 | -2%
COc1cc(CN2c3ccc(Br)cc3C(=O)CS2(=O)=O)cc(OC)c1 | . | -1% | . | -3% | . | .
Cn1c(=O)[nH]c(Nc2ccc(F)cc2)c([N+](=O)[O-])c1=O | -6% | -4% | -9% | -7% | -60* | 73%
CCN(CC)CCn1c2ccccc2c2nc3ccccc3nc21 | 2%[11.6 µM] | 9% | -6% | 25µM* | -5 | -1%
NN=C1c2ccccc2C(=O)C1C(=O)C(c1ccccc1)c1ccccc1 (stereo not given) | 50µM* | -2% | 3% | ? | -51* | ?
COc1cccc(NC(=O)CSc2nnc(-c3ccco3)c(-c3ccco3)n2)c1 | 45µM* | -4% | -17% | ? | -63* | .
C=CCn1c(SCC(=O)N2CCOCC2)nc2scc(-c3ccco3)c2c1=O | 56µM* | -3% | ? | ? | . | ?
Cc1nc(Nc2nc(-c3ccccc3)cc(=O)[nH]2)nc2ccccc12 | -34% | -6% | -4% | 25µM* | -11 | 30%
Cc1ccc(NS(=O)(=O)c2cc3c(cc2Cl)NC(=O)C3)cc1C | . | . | . | . | . | 11%
O=c1[nH]c(=O)c2[nH]c(=S)[nH]c2[nH]1 | ? | -3% | -5% | ? | -86* | ?
Cc1c([S+](=O)([O-])N2CCN([S+](=O)([O-])c3c(F)cccc3F)CC2)sc2ccc(Cl)cc12 | . | . | . | . | . | -1%
COc1ccc(C2c3c(nc(CCCc4ccccc4)[nH]c3=O)Oc3ccc4ccccc4c32)cc1OC (stereo not given) | . | . | . | . | . | 57%
Cc1ccc(C)c(C(=O)NCCN(C)C)c1 | -4% | -1% | -13% | -15% | -6 | -1%
COc1cc(NC(=O)c2cnc(N)s2)cc(C(=O)Nc2cccc(C(F)(F)F)c2)c1 | -7% | -3% | ? | 56µM* | 1 | 0%
Cc1c(Cl)cccc1Nc1nc(NCCO)c2ccccc2n1 | 5% | 32µM* | -4% | -16% | -3 | 4%
CSc1ccc(CNC(=O)c2cc3c(=O)n(Cc4ccco4)ccc3nc2C)cc1 | . | -3% | i | 89µM* | . | 18%
COCC(=O)Nc1cc(C(=O)N2CCN(c3ccccc3)C(=O)C2)cc2nc(-c3ccccc3)n(C)c12 | . | -4% | . | . | . | .
SMILES | WRN inhibitor | GRP78 ERSR act | Tb PGK inh | FEN1 inh | PI5P4Ka inh | Pin1 inh
CCCCN1/C(=C/c2ccc3ccccc3[n+]2CC)Sc2ccccc21 | -2% | -8% | -12% | 40µM* | -18 | 46%
CCN(CC)c1ccc(C(=C2C=CC(=[N+](CC)CC)C=C2)c2ccccc2)cc1 | 45µM* | -14% | i | 19% | -30 | -6%
Cc1c(C(=O)N2CC[C@@H]3CCCC[C@H]3C2)sc2ncnc(NCCc3ccccn3)c12 | . | -6% | . | . | . | .
COc1ccccc1N(C(C)=O)C1=C(Cl)C(=O)c2ccccc2C1=O | -7%[11.6 µM] | -13% | -11% | . | -89* | .
CCCCCCCCCCCC[n+]1ccc(/C=C/c2c[nH]c3ccccc23)c2ccccc21 | . | -3% | . | -31% | . | .
Cc1nc(NC(=O)c2ccccc2)sc1-c1cc(C(=O)N2CCOCC2)nn1CCO | 5% | . | . | . | 2 | .
COc1ccc(-c2c(C#N)c(SCC(N)=O)nc3c2CCCC3)cc1 | -15% | -6% | -1% | -4% | 0 | 2%
O=C(COC(=O)CNC(=O)c1ccccc1)Nc1cc(C(F)(F)F)ccc1Cl | . | . | . | . | . | 1%
COc1ccc(Br)cc1C1CC(=O)N2CN(Cc3ccccc3)CSC2=C1C#N (stereo not given) | -23% | -4% | -6% | ? | ? | 0%
CCS(=O)(=O)C1=NN2C(=N)/C(=C\c3ccc(OC(=O)c4ccco4)c(OC)c3)C(=O)N=C2S1 | -26% | -1% | 7% | -8% | -57* | 19%
O=C(O)CCc1cc(F)c(S(=O)(=O)N2CCN(S(=O)(=O)c3ccc4c(c3)OCCO4)CC2)cc1F | . | . | . | . | . | -10%
CNS(=O)(=O)c1cccc(C(=O)OCC(=O)c2ccc(S(=O)(=O)N3CCCCC3)cc2)c1 | -12% | 0% | 2% | -20% | -56* | 14%
O=c1c2ccccc2nc2sc(NCc3ccc(Oc4ccccc4)cc3)nn12 | . | . | . | . | . | 6%
Cc1nc2ccccc2c(=O)n1/N=C/c1ccccc1O | -6% | 5% | -3% | -11% | 0 | -6%
O=C1/C(=C/c2ccc(O)c([N+](=O)[O-])c2)SC(=S)N1Cc1ccccc1 | -10% | -2% | -4% | -15% | -7 | 33%
O=C(Cc1ccccc1)Nc1cccc(N2C(=O)C=CC2=O)c1 | 45µM* | -14% | -4% | 8% | -52* | 2%
O=C(Nc1nccs1)c1ccc(S(=O)(=O)N2CCOCC2)cc1 | 4% | 5% | -2% | 79µM* | 2 | -2%
O=C(CSc1nc2[nH]c(=O)cc(O)c2s1)Nc1cc(Cl)cc(Cl)c1 | -11%[57.1 µM] | -5% | 0% | -10% | ? | 23%
N#Cc1c(SCc2c(Cl)cccc2Cl)nc(N)[nH]c1=S | 3% | -1% | -3% | 9% | -65* | -18%
COc1ccc(C2Nc3ccccc3C(=O)N2Cc2cccc(-c3ccccc3)c2)cc1COc1ccc(NC(C)=O)cc1 (stereo not given) | . | . | . | . | . | 13%
Cc1cc(C)n2ncc(C(=O)NC(C)C)c2n1 | . | . | . | . | . | -2%
